The structures appear in SMILES notation. Results filed as inconclusive are left out. Activity calls are given as the source filed them. Unless noted, the call rests on the fitted dose curve; in most records, active means well fitted curve in either direction with a large enough effect (not every such curve was filed as active); inconclusive means small, poorly fitted or top-dose-only effect, or another doubt; inactive means flat fitted curve, though single readings scatter.

In assay [1] the target is Lysosomal acid glucosylceramidase (Homo sapiens) (UniProt P04062). The assay is described as follows: Glucocerebrosidase-p2 (AID 348; in the data active means potency below about 10 µM; further: potency means the concentration at half of the fitted maximal effect). The following applies: purified GBA, blue fluorogenic substrate, 40 min. A digest of the protocol:
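Compounds titrated from 0.6 nM upwards against 0.2 nM enzyme in pH 5.9 citric acid/KH2PO4, taurocholate, tween-20; blue fluorogenic substrate 80 uM, 40 min room temperature, stopped and read Ex 365/Em 440 for AC50.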

Assay [2] in a line: AP1 Signaling Pathway (AID 357).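 Further: ME-180 reporter cells stimulated with EGF at its EC50 level; on the % scale 0 is the no-effect control and ±100 the full control effect.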 The conditions noted are these: ME-180 AP-1-bla reporter, EGF-induced, beta-lactamase ratio, 5 h; at 7.69 µM (top of the series) unless noted. Summed up: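 First, ME-180 AP-1-bla cells were cultured overnight at 37 °C in low-serum Opti-MEM. Next, titrated compounds with EC50 EGF were incubated 5 hours. Finally, CCF4 was added for 2.5 hours and the 460/530 nm ratio recorded.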

The target of assay [3] is Cytochrome P450 1A2 (Homo sapiens) (UniProt P05177). The assay is described as follows: p450-cyp1a2 (AID 410; calls by dose curve; further: potency means the concentration at half of the fitted maximal effect;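 on activity change, negative = inhibition: -100% = full effect of reference inhibitor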). The following applies: recombinant CYP1A2, luciferin-ME demethylation, luminescence; series mostly up to 57 µM. A digest of the protocol: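 Inhibition was calculated relative to 57 uM furafylline (full inhibition). The reaction used human CYP1A2 at 20nM with Luciferin-ME at its Km, 100uM, driven by an NADPH-regenerating system for 60 min at room temperature.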
Chain of Cytochrome P450 1A2 (Homo sapiens) (P05177 whole entry, looked up): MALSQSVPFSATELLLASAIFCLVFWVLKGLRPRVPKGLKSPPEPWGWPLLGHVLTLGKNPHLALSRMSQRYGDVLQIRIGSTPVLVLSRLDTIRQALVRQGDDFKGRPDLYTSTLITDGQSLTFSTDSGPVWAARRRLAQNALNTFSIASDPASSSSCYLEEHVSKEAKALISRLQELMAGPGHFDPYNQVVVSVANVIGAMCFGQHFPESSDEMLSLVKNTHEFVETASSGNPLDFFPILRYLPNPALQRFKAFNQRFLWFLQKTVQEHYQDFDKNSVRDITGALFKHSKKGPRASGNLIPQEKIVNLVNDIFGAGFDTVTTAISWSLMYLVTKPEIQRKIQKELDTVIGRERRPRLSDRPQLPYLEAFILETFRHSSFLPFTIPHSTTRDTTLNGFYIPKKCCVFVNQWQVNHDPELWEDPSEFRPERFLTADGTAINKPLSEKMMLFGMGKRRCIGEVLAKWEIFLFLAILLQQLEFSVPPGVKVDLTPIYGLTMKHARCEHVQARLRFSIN

Assay [4] can be described thus: NFAT Signaling Pathway (AID 444).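 Further: carbachol stimulus at about its EC50 of 1 µM final; on the % scale 0 is the no-effect control and ±100 the full control effect.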 The following applies: Jurkat NFAT-bla M1, carbachol, beta-lactamase ratio, 5 h; at 7.69 µM (top of the series) unless noted. A digest of the protocol:
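Read-out: CCF4 FRET ratio (460 nm/530 nm) after 1 h RT dye loading, used for %activity and AC50 from titration series. Cells: Jurkat NFAT-β-lactamase/M1 line, treated with compound plus 1 uM carbachol for 5 h, 37 °C.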

The nature of assay [5]: Stat Signaling Pathway (AID 446).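 Further: ME-180 cervical cancer cells given 40 pM IL-6 alongside compound; SIE-controlled beta-lactamase reporter measured as 460/530 nm FRET emission ratio; on the % scale 0 is the no-effect control and ±100 the full control effect.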 The conditions noted are these: ME-180 (cervical carcinoma) SIE beta-lactamase reporter, IL-6 stimulated, 5 h; at 7.69 µM (top of the series) unless noted. Summed up:
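ME-180 SIE-bla cells; overnight plating; cpd + IL-6 40 pM, 5 h, 37 C; LiveBLAzer 2.5 h RT; 460/530 nm emission ratio. Normalized to 300 pM IL-6 and 125 nM JAK inhibitor controls.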

In assay [6] the target is Glucocorticoid receptor (Homo sapiens) (UniProt P04150). The assay is described as follows: GR-EFC Redistribution (AID 451; calls by dose curve; further: potency means the concentration at half of the fitted maximal effect). The following applies: CHO-K1 GR-EFC translocation, beta-gal luminescence, 2 h. A digest of the protocol:
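Translocation of GR-ED fusion to nuclear EA restores b-gal, read by luminescence after 1 h room-temperature detection. Engineered CHO-K1 biosensor cells, 1,000/well, exposed 2 h at 37 C to titrations up to 46 uM final.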

Assay [7] concerns the target Mitogen-activated protein kinase 10 (Mus musculus) (UniProt Q61831). The assay is described as follows: JNK3 AlphaScreen Assay (AID 530).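 Further: kinase came from lysate of stimulated human HepG2 cells; signal reports phosphorylation of biotinylated GST-cJun 1-79 at Ser73 with 10 µM ATP; on the % scale 0 is the no-effect control and ±100 the full control effect.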 The conditions noted are these: JNK3 lysate, c-Jun phosphorylation; series mostly up to 57.1 µM. A digest of the protocol:
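Room-temperature AlphaScreen kinase assay; pre-activated HepG2 lysate as JNK3 source, biotin-GST-cJun(1-79) substrate, 10 uM ATP, compound 15 min preincubation.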
In general terms: Alpha assays give light when donor and acceptor beads are brought close together.

For assay [8], the target named is 3',5'-cyclic-AMP phosphodiesterase 4B (Homo sapiens) (UniProt Q07343). The assay is described as follows: qHTS Assay for Inhibitors of PDE-IV (AID 607; active means well fitted activation curve with a large enough effect in the main read-out, with a control signal flat, not every such curve was filed as active; further: % of control where 0% means no effect). The following applies: HEK293 ACTOne CNG channel cells, membrane potential fluorescence; series mostly up to 22.9 µM. Summed up:
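ACTOne HEK293 cells carry a modified cAMP-gated CNG channel and express endogenous PDE4; plated 1000 cells/well, compounds up to 22.9 uM final. Membrane-potential dye fluorescence (ex 535/em 590) was read; parental cells received 10 uM forskolin + 100 uM RO 20-1724.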
A general note: In qHTS, concentration-response curves come from the screen itself.

Assay [9] deals with Cytochrome P450 3A4 (Homo sapiens) (UniProt P08684). The assay is described as follows: qHTS Assay for Inhibitors and Substrates of Cytochrome P450 3A4 (AID 884; active means well fitted curve in the direction sought with a large enough effect; an effect the other way counts as inactive or inconclusive; further: on the % scale 0 is the no-effect control and ±100 the full control effect; nearly all actives have a fitted effect of over 50% in size). The following applies: recombinant CYP3A4, Luciferin-PPXE luminescence; series mostly up to 57.1 µM. Summed up: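 20 nM human CYP3A4 with 25 uM Luciferin-PPXE (at KM) in 200 mM KPO4, preincubated 10 min with compound; NADPH regeneration started a 60 min RT reaction. Luciferin detected by luminescence, normalized to 57 uM ketoconazole as full inhibition.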
Chain of Cytochrome P450 3A4 (Homo sapiens) (P08684 whole entry, looked up): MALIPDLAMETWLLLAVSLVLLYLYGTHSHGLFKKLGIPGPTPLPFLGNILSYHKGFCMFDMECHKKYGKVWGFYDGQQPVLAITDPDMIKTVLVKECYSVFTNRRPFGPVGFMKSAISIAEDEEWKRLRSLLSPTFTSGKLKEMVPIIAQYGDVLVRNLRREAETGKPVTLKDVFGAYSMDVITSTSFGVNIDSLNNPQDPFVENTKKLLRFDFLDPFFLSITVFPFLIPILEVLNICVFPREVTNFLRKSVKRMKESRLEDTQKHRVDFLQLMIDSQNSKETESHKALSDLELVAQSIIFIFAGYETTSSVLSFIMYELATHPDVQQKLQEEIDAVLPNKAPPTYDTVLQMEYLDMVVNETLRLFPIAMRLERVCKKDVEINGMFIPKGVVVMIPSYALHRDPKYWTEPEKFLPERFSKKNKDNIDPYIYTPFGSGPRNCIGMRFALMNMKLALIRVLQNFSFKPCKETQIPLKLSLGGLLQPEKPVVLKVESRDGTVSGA

For assay [10] the target is unchanged. The assay is described as follows: qHTS Assay for Activators of Cytochrome P450 3A4 (AID 885; active means well fitted curve in the direction sought with a large enough effect; an effect the other way counts as inactive or inconclusive; further: potency means the concentration at half of the fitted maximal effect; nearly all actives have a fitted effect of over 65% in size). The following applies: recombinant CYP3A4, Luciferin-PPXE luminescence, 60 min; series mostly up to 57.1 µM. A digest of the protocol:
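20nM CYP3A4 + 25uM Luciferin-PPXE (=KM), 200mM KPO4; cpd 10 min RT; NADPH regen, 60 min RT; stop w/ detection buffer, 20 min; luminescence. Normalized to 57 uM ketoconazole.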

Assay [11] has as its target Cytochrome P450 2D6 (Homo sapiens) (UniProt P10635). Description: qHTS Assay for Inhibitors and Substrates of Cytochrome P450 2D6 (AID 891; active means well fitted curve in the direction sought with a large enough effect; an effect the other way counts as inactive or inconclusive; further: nearly all actives have a fitted effect of over 60% in size; further: potency means the concentration at half of the fitted maximal effect). The following applies: recombinant CYP2D6, luciferin-ME EGE luminescence; series mostly up to 57.1 µM. A digest of the protocol:
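Human CYP2D6 (5 nM) with 30 uM Luciferin-ME EGE (at Km) in 100 mM KPO4, compound preincubated 10 min, then NADPH regeneration system for 60 min at room temperature. Luciferin read by luminescence; normalized to 1.43 uM quinidine.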

Assay [12] in a line: qHTS Assay for Lipid Storage Modulators (AID 1519; calls by dose curve). The following applies: Drosophila S3 cells, BODIPY lipid droplet/cell ratio, laser cytometry, cells loaded with oleic acid; for activity change, negative = inhibition: at 57.5 µM (top of the series). A digest of the protocol:
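Cells seeded at 5,000 per well were treated with compounds over a concentration series and loaded with oleic acid (400 uM, as added). Lipid droplet fluorescence (488 nm excitation, 500-530 nm channel) was read by laser-scanning cytometry and normalized to 20 uM Triacsin C.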

Assay [13] can be described thus: Primary qHTS for small molecule stabilizers of the endoplasmic reticulum resident proteome: Secreted ER Calcium Modulated Protein (SERCaMP) assay (AID 1508630; active means well fitted curve in the direction sought with a large enough effect; an effect the other way counts as inactive or inconclusive; further: on the % scale 0 is the no-effect control and ±100 the full control effect). The conditions noted are these: SH-SY5Y GLuc-SERCaMP (Gaussia luciferase released on ER calcium loss) secretion, thapsigargin, luminescence; series mostly up to 38.4 µM. Summed up:
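GLuc-SERCaMP-expressing SH-SY5Y cells, pretreated 16 h with compound, are challenged with thapsigargin to empty ER calcium stores; after 4 h, coelenterazine is added directly to the medium and luminescence is imaged.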

Assay [14] deals with Cytochrome P450 2C9 (Homo sapiens) (UniProt P11712). Description: qHTS Assay for Inhibitors and Substrates of Cytochrome P450 2C9 (AID 883; active means well fitted curve in the direction sought with a large enough effect; an effect the other way counts as inactive or inconclusive; further: on the % scale 0 is the no-effect control and ±100 the full control effect; nearly all actives have a fitted effect of over 60% in size). The following applies: recombinant CYP2C9, luciferin-H luminescence, 60 min; series mostly up to 57.1 µM. A digest of the protocol: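 Luminescent read-out of deoxyluciferin hydroxylation, normalized to 57uM sulphaphenazole (AC100). Reaction: 10nM enzyme, 100uM Luciferin-H (equal to KM), 25mM KPO4, 10 min compound preincubation, then 60 min with NADPH regeneration, both at 37C.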
Chain of Cytochrome P450 2C9 (Homo sapiens) (P11712 whole entry, looked up): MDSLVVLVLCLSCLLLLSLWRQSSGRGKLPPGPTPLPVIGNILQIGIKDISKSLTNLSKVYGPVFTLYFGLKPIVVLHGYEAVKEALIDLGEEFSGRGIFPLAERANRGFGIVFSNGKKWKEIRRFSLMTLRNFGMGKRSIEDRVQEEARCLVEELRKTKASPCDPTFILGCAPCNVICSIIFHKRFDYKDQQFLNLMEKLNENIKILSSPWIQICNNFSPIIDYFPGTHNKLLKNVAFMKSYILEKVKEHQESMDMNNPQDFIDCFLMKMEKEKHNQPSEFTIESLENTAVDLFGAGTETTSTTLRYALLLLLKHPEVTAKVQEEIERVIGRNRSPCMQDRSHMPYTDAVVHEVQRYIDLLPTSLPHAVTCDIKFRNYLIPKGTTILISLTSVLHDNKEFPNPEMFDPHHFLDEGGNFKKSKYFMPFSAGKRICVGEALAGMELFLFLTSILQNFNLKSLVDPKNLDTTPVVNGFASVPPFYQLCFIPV

Assay [15] concerns the target Cytochrome P450 2C19 (Homo sapiens) (UniProt P33261). The assay is described as follows: qHTS Assay for Inhibitors and Substrates of Cytochrome P450 2C19 (AID 899; active means well fitted curve in the direction sought with a large enough effect; an effect the other way counts as inactive or inconclusive; further: on the % scale 0 is the no-effect control and ±100 the full control effect; nearly all actives have a fitted effect of over 60% in size). The conditions noted are these: recombinant CYP2C19, luciferin-H EGE luminescence; series mostly up to 57.1 µM. A digest of the protocol: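 Luminescence readout of luciferin formed from 10uM Luciferin-H EGE (KM level) by 5 nM CYP2C19 in 50mM KPO4. 60 min NADPH-driven reaction at 37C after 10 min compound preincubation; data scaled to 57uM ketoconazole inhibition.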

[16] abbreviates: measured here: cell count channel max response.
Setting [17] is: measured here: lipid channel max response.

Chain of Cytochrome P450 2D6 (Homo sapiens) (P10635 whole entry, looked up): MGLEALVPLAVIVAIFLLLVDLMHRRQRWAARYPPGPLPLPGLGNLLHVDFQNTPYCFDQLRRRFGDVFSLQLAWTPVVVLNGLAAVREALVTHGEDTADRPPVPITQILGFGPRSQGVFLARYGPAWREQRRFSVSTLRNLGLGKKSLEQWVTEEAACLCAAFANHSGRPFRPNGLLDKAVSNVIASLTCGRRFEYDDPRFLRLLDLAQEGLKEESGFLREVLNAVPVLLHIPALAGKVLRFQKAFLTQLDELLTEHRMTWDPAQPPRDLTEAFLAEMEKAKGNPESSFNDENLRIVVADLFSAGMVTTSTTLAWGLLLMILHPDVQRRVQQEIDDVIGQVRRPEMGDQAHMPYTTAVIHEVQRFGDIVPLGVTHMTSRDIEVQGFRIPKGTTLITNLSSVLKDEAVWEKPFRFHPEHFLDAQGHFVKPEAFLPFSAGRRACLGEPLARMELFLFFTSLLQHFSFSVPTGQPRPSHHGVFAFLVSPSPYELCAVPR
Chain of Lysosomal acid glucosylceramidase (Homo sapiens) (P04062 whole entry, looked up): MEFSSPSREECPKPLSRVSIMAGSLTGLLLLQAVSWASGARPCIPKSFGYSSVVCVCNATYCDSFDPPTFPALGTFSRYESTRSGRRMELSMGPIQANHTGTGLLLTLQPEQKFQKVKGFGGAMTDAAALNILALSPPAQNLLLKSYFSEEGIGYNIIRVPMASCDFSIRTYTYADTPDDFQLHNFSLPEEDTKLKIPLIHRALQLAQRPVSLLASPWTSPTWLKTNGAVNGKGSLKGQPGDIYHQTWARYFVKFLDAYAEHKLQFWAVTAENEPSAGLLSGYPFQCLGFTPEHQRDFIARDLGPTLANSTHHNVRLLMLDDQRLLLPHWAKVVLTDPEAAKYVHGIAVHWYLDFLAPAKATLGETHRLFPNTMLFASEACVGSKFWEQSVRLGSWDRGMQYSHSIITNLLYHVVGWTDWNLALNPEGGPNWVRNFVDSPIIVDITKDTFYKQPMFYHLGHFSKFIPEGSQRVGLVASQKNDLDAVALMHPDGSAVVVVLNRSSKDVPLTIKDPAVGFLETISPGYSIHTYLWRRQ
Chain of 3',5'-cyclic-AMP phosphodiesterase 4B (Homo sapiens) (Q07343 whole entry, looked up): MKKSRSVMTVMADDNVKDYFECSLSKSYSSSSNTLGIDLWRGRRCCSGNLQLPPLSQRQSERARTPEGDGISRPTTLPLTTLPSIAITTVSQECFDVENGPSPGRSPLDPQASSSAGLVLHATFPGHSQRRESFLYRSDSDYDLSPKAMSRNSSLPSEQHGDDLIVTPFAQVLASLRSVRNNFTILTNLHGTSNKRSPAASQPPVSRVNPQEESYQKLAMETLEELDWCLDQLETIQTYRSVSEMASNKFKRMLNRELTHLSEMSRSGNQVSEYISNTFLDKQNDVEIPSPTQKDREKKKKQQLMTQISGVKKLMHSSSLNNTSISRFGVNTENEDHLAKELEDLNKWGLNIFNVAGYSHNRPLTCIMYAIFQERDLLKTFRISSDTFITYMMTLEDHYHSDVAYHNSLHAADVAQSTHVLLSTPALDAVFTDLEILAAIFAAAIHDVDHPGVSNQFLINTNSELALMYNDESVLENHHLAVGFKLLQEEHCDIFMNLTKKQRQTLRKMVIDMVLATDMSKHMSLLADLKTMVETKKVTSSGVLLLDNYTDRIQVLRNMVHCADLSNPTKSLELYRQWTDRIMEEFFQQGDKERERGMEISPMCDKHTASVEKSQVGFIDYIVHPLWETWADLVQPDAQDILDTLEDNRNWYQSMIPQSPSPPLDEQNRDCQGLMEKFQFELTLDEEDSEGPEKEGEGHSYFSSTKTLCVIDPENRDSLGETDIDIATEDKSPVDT
Chain of Glucocorticoid receptor (Homo sapiens) (P04150 whole entry, looked up, the tested form may be a part): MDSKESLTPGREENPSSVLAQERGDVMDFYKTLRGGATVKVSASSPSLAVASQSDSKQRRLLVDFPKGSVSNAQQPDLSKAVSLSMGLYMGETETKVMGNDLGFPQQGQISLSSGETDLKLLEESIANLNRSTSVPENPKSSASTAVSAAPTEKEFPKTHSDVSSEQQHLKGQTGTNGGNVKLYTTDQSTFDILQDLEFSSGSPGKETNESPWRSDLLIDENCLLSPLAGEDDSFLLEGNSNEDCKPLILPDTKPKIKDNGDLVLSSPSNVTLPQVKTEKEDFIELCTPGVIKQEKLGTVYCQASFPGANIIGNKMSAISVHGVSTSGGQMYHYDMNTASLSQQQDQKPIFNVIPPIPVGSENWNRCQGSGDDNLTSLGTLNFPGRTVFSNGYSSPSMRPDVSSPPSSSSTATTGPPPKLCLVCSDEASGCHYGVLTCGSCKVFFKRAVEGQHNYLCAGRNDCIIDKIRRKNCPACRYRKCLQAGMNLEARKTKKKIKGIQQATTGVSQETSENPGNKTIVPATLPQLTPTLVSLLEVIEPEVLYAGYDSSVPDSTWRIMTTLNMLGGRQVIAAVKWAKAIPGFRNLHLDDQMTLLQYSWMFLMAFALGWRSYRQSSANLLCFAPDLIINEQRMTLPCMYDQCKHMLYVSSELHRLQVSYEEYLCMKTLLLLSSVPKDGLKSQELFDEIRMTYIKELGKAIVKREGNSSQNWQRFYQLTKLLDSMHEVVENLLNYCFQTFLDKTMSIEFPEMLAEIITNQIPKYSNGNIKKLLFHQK
Chain of Cytochrome P450 2C19 (Homo sapiens) (P33261 whole entry, looked up): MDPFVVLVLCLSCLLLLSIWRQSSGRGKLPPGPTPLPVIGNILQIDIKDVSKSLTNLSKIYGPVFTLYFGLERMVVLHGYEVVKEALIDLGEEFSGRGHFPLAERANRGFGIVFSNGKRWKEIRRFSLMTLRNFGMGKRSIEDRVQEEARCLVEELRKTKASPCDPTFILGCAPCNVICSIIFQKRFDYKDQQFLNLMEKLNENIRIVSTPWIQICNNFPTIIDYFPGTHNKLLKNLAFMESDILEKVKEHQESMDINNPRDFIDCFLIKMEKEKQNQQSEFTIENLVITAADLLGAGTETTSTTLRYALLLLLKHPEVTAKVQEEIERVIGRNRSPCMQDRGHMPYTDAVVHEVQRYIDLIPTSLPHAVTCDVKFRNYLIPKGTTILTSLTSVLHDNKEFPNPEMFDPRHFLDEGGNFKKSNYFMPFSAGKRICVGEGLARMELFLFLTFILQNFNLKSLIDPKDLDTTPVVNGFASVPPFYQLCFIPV

With `O=C(c1ccncc1)N1CCC2(CC1)CN(C(c1ccccc1)c1ccccc1)C2`, the Potency in [1] was > 11.4 µM (inactive); in [3] it was 15.8 µM (active); in [6] it was > 46 µM (inactive); in [10], 3.98 µM (active); in [11], 0.0251 µM (active). Moreover, the figures for the activity change, negative = inhibition in assay [2], in [4] and in assay [12] were 4.62% (inactive), 16.7% (inactive) and 4.23% (inactive), respectively. For the same compound, in assay [5], the activity, negative = inhibition is -10.1% (inactive). Further, the result in [7] was inactive. In addition, the Potency entry in assay [8], in [9] and in assay [13] was “inactive” in each case. For the same compound, the max response was -4.87% in assay [12] (setting [16]) and 3.6% in [12] (setting [17]).
On to `CC(C)NC(=O)N1CCC2(CC1)CCN(C(=O)c1cccc(F)c1)CC2`, for which the Potency in assay [1] is > 11.4 µM (inactive); in assay [6], > 46 µM (inactive); in assay [10], 20 µM (active). The activity change, negative = inhibition was 10.6% (inactive) in [2], 6.56% (inactive) in assay [4] and 1.61% (inactive) in assay [12]. In addition, the Potency result in assay [3], in assay [8], in assay [9] and in assay [13] was “inactive” each time. Besides, in assay [5], the activity, negative = inhibition is 7.13% (inactive). For the same compound, in [7], the outcome was inactive. Moreover, the max response in assay [12] (setting [16]) is -10.3%; in assay [12] (setting [17]) it was -8.2%.
As to `O=C(Nc1cccc(F)c1)N1CCC2(CC1)CCN(C(=O)c1csnn1)CC2`, the Potency in assay [1] is > 11.4 µM (inactive); in [6], > 46 µM (inactive). Moreover, the figures for the activity change, negative = inhibition in assay [2], in assay [4] and in assay [12] were -8.39% (inactive), 26.3% (inactive) and 5.59% (inactive), respectively. The Potency result in [3], in assay [8] and in assay [13] was “inactive” in each case. In assay [5], the activity, negative = inhibition was -9.77% (inactive). Moreover, the result in assay [7] was inactive. In addition, the max response worked out at 12.6% in assay [12] (setting [16]) and 21.6% in assay [12] (setting [17]).
On to `O=C(c1cnccn1)N1CCC2(CC1)CCN(C(c1ccccc1)c1ccccc1)CC2`, for which the Potency in assay [1] was > 11.4 µM (inactive); in [3], 10 µM (active); in [6], > 46 µM (inactive); in [10] it was 3.16 µM (active); in assay [11] it was 3.98 µM (active). In addition, the activity change, negative = inhibition in assay [2] is 8.38% (inactive); in [4], -20.1% (inactive); in assay [12] it was 1.71% (inactive). Also, in assay [5], the activity, negative = inhibition is 6.95% (inactive). Further, in assay [7], the outcome was inactive. Moreover, the Potency entry in assay [8], in assay [9] and in assay [13] was “inactive” each time. Besides, the figures for the max response in assay [12] (setting [16]) and in assay [12] (setting [17]) were 1.55% and 5.2%, respectively.
`Cc1noc(C)c1C(=O)N1CCC2(CC1)CN(c1ccccc1)C2`: the Potency was > 11.4 µM (inactive) in [1] and > 46 µM (inactive) in assay [6]. Further, the activity change, negative = inhibition in assay [2] is -19.3% (inactive); in assay [4] it was 3.6% (inactive); in [12], 4.6% (inactive). For the same compound, the Potency result in assay [3], in [8] and in assay [13] was “inactive” each time. For the same compound, the activity, negative = inhibition in assay [5] was -19% (inactive). Moreover, in assay [7], the outcome was inactive. Also, the values for the max response in assay [12] (setting [16]) and in [12] (setting [17]) were -4.97% and 1.75%, respectively.
For the compound `COCC(=O)N1CCC[C@@]2(CCN(C(=O)Nc3cccc(C#N)c3)C2)C1`, the Potency in assay [1] is > 11.4 µM (inactive); in assay [6] it was > 46 µM (inactive). Besides, the results for the activity change, negative = inhibition in assay [2], in assay [4] and in assay [12] were 0.866% (inactive), -2.97% (inactive) and 4.94% (inactive), respectively. In addition, the Potency result in assay [3], in assay [8], in [14], in [9], in [11] and in assay [15] was “inactive” in each case. Moreover, the Potency entry in assay [13] was “inactive”. The activity, negative = inhibition in [5] was 2.49% (inactive). The compound was called inactive in assay [7]. Further, the max response in [12] (setting [16]) turned out to be 13.7%; in [12] (setting [17]) it was 21.6%.

The values are drawn from PubChem BioAssay (NCATS).
